PubChem BioAssay (NCI)
Compounds without any hit were thinned out: in the full panel of roughly 79,000, 15% have a hit. Values without a mark were called inactive. The source made the active and inactive calls. Cut-off read from the data, not from the text of the source: active = growth inhibition above about 70%; inactive = the rest.

Experiments:
[1] = NCI Yeast Anticancer Drug Screen. Data for the rad50 strain (AID 155);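 note: 0% = growth of vehicle-only cultures of the same strain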; conditions: S. cerevisiae rad50 strain growth inhibition; at 50.0 µM; hits give high values
How it was run: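 Cells are treated with compound, grown, and their growth is then scored against vehicle-only cultures of the same repair-deficient yeast strain.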

[2] = NCI Yeast Anticancer Drug Screen. Data for the mec2-1 strain (AID 157); conditions: S. cerevisiae mec2-1 strain, at 50.0 µM, hits give high values
How it was run: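 Vehicle-treated cultures served as reference for growth inhibition of compound-exposed mec2-1 yeast.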

[3] = NCI Yeast Anticancer Drug Screen. Data for the sgs1 mgt1 strain (AID 161);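 note: 0% = growth of cultures given vehicle only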; conditions: S. cerevisiae sgs1 mgt1 strain, at 50.0 µM, hits give high values
How it was run: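 Read-out: growth inhibition vs vehicle controls. Cells: mutant yeast strain deficient in DNA damage repair.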

[4] = NCI Yeast Anticancer Drug Screen. Data for the cln2 rad14 strain (AID 165);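 note: 0% = growth equal to vehicle treated cultures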; conditions: S. cerevisiae cln2 rad14 strain, at 50.0 µM, hits give high values
How it was run: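 Each compound was tested on cln2 rad14 yeast. Inhibition of growth was calculated against vehicle-exposed controls.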

[5] = NCI Yeast Anticancer Drug Screen. Data for the bub3 strain (AID 167); conditions: S. cerevisiae bub3 mutant strain, at 50.0 µM, hits give high values
How it was run: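 Part of a panel of yeast mutants defective in DNA damage repair or cell cycle regulation. Each strain is grown with compound, and inhibition is calculated relative to solvent-treated cultures.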

[6] = NCI Yeast Anticancer Drug Screen. Data for the mlh1 rad18 strain (AID 175); conditions: S. cerevisiae mlh1 rad18 strain growth inhibition; at 50.0 µM; hits give high values
How it was run: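 Vehicle-treated cultures served as the reference for growth inhibition in a yeast strain carrying DNA damage repair alterations exposed to each compound.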

SMILES | growth inhibition [1] | growth inhibition [2] | growth inhibition [3] | growth inhibition [4] | growth inhibition [5] | growth inhibition [6]
Cc1cc(S(=O)(=O)F)ccc1NC(=O)NCc1ccc(N2C(N)=NC(N)=NC2(C)C)cc1 | -6.25% | -18% | -3.95% | -37.7% | -9.4% | -8.3%
COc1oc(C2C/C(=C/C(C)=C/C(C)=C/C(C)=C/c3ccc([N+](=O)[O-])cc3)CO2)c(C)c(=O)c1C (stereo not given) | 1.15% | -4.75% | -9.4% | -6.85% | -8.15% | -33%
CN1CCOP(=O)(Oc2ccccc2)N1 (stereo not given) | -46% | -17.4% | -26.1% | -64.2% | 4.5% | -16.1%
c1cc2[se][se]c3c4cccc5[se][se]c(c(c1)c23)c54 | 1.05% | -8.7% | -26.8% | -3.95% | -1.8% | -31.1%
C=CC(Cl)OC(=O)C(C)O (stereo not given) | 16.5% | 20.2% | 15.2% | 11.3% | 1.55% | 6.4%
NC1CN2CCC1CC2 (stereo not given) | 9.35% | -7.65% | -14.6% | 11.8% | -8.55% | 1.15%
CCOC(=S)S.[Pb] | 18.9% | 21.8% | 27.2% | 13.6% | 26.2% | 9.7%
Cc1nc2ccccc2c(=O)n1-c1ccccc1Br | 7.35% | -13.7% | -6.7% | 12.4% | 10.2% | 2.2%
CN1C(=O)c2ccccc2NC(=O)C12O[C@@H]2c1ccccc1 (stereo not given in full) | 0.05% | -19.7% | -4.95% | 14.3% | -9.7% | -16.9%
CC1(C)N=C(N)N=C(N)N1c1ccc(CCc2cc(Cl)ccc2S(=O)(=O)F)c(Cl)c1 | 99.5% (active) | 99.7% (active) | 99.7% (active) | 99.2% (active) | 99.3% (active) | 99.5% (active)
CC(C)N(C(C)C)P(OCCC#N)OC1CC(n2cnc3c(=O)[nH]cnc32)OC1COC(=O)NCCCCCCNC(=O)OC(C)(C)c1ccc(-c2ccccc2)cc1 (stereo not given) | -11.2% | -26.4% | -27% | 10% | 12.8% | -18.4%
COC1=CC=C2[C@@H]3Cc4ccc(OC)c5c4[C@]2(CCN3CCCl)C1O5 (stereo not given in full) | 27% | -5.35% | 4.75% | 8.2% | 6.85% | 10.6%
CN(C)C(=O)Oc1cc(O)cc([N+](=O)[O-])c1 | -5.45% | -11.1% | -10.8% | -6.35% | 24.1% | -28.1%
COc1ccccc1-n1c(C)nc2ccccc2c1=O | -5% | -19.6% | 6.2% | 2.8% | 19.7% | 4.8%
NC(=O)Nc1ccc([As](O)O)cc1 | 11.3% | -2.4% | -0.45% | 11.8% | -20% | 15%
C1CC[N-]CC1.CC(=N\O)/C(C)=N/O.CC(=N\O)/C(C)=N/O.CCOC(=O)CC[C-]=O.[Co+2] | -15.1% | 8.95% | -10.1% | -39.3% | 18% | 9.55%
CCOC(=O)C1C(C=C(C)C)C1(C)C (stereo not given) | -14.3% | -17.4% | -8.8% | -10.8% | -16.6% | -3.95%
CN(C)C(=S)Oc1ccc(Cl)cc1S(=O)(=O)F | 53.6% | 14.2% | 32.4% | 20.4% | -6.7% | 9.6%
CCOP(=O)(CC#N)OCC | -6.85% | -11.7% | -7.05% | -6.4% | 2.7% | 0%
C=Cn1nnnc1N | -3% | 2.05% | -10.3% | 8.6% | 14.3% | 4.5%

SMILES | growth inhibition [1] | growth inhibition [2] | growth inhibition [3] | growth inhibition [4] | growth inhibition [5] | growth inhibition [6]
CN(C)P(=S)(CCPc1ccccc1)N(C)C (stereo not given) | -13.5% | -23.6% | -12.8% | 2.95% | -5.75% | -5.8%
O=S(c1ccc(Cl)cc1)c1ccc(Cl)cc1 | 1.55% | 17.9% | 33.5% | -66.2% | 13.6% | 19.1%
Cc1ccc(C(=O)Nc2ccc(CP(=O)(O)O)cc2)cc1NC(=O)c1cccc(NC(=O)Nc2cccc(C(=O)Nc3cc(C(=O)Nc4ccc(CP(=O)(O)O)cc4)ccc3C)c2)c1 | -0.5% | 0.95% | 3.6% | -10.3% | -1.55% | -9.25%
NC(Cc1cccc(NP(=S)(NCCO)N2CC2)c1)C(=O)O (stereo not given) | -4.95% | 15.1% | 12.8% | -10.9% | 13.1% | 4.35%
N.N.N.O=[N+]([O-])[O-].O=[N+]([O-])[O-].O=[N+]([O-])[O-].O=[N+]([O-])[O-].[Co+3] | 11.6% | 20.7% | 25.5% | 31.3% | 11.8% | -1.35%
N#CC(CCN1CCC(Nc2ccccc2)(c2nnnn2C2CCCCC2)CC1)(c1ccccc1)c1ccccc1 | -13.8% | -16.6% | 3.75% | -5.15% | 4.05% | -21.6%
c1ccc(-c2csc3[nH]c4ccccc4[n+]23)cc1 | 19.4% | 5.6% | 8.35% | 5.7% | 5.25% | 6.35%
CS(=O)(=O)C(Cl)Cl | -1.5% | -4.75% | 0.75% | -2.45% | 6.3% | 19.8%
NS(=O)(=O)CC1CC[CH-]CC1.[Cl-].[Cl-].[Cl-].[Cl-].[Cl-].[Sb+5].c1ccncc1 | 11.3% | -14.1% | -10% | -12.2% | -20.4% | 18.1%
Nc1ccc([N+](=O)[O-])cc1N | 9.15% | -14.7% | -12.8% | -36.9% | -17.4% | 10.2%
CC(NC(=O)c1ccccc1)N(C)[N+](=O)[O-] (stereo not given) | -3.7% | 4% | 2.5% | -13.4% | 5.45% | -5.55%
CCC1(/C=C/C(C)C)C(=O)NC(=S)NC1=O | -0.75% | 4.55% | -0.8% | 0.85% | 0.05% | 2.8%
O=c1[nH]cc(Cn2cccc3c(=O)ncnc2-3)c(=O)[nH]1 | 14.9% | 5.05% | -4.45% | -43.5% | -16.7% | -5.7%
Cn1cnc([N+](=O)[O-])c1C(=O)O (tested in a mixture with another compound) | -18.2% | -3.55% | -6.65% | -18.4% | 27.3% | -1%
S=P1(c2ccccc2)C=C(N2CCCC2)CC1 (stereo not given) | 20.4% | 20.2% | 16.6% | 1.7% | 11.7% | 20.4%
O/N=C(/C(=N/O)c1ccccc1)c1ccccc1.O/N=C(/C(=N/O)c1ccccc1)c1ccccc1.[Ni] | -10.2% | -6.5% | 5.05% | -21.8% | 2.15% | -14.8%
N=Cc1c(O)[nH]c(=O)[nH]c1=O | 1.4% | 8.75% | 3.45% | -10.4% | 0.65% | -0.8%
Cc1c2ccncc2c(C)c2c1[nH]c1ccccc12 | 91.2% (active) | 89.5% (active) | 90.5% (active) | 84.9% (active) | 89.6% (active) | 90.7% (active)
CC(=O)CC(C)=O.CC(=O)CC(C)=O.[O]=[V] | -60.2% | -58% | -57.8% | -153% | -54.6% | -53.2%
NNC(=O)CCC(N)C(=O)O (stereo not given) | -20.3% | -18.4% | -35.3% | -11.8% | -17.4% | -49%
